From PubChem BioAssay
PHOSPHO1 block: PHOSPHO1 (human) inhibition; recombinant PHOSPHO1, absorbance phosphatase assay; inhibition, % at 13.3 µM; 1.1% of 290,000 active; AID 1565; in the data active = inhibition above about 60%
Target sequence (Q8TCT1 whole entry, looked up): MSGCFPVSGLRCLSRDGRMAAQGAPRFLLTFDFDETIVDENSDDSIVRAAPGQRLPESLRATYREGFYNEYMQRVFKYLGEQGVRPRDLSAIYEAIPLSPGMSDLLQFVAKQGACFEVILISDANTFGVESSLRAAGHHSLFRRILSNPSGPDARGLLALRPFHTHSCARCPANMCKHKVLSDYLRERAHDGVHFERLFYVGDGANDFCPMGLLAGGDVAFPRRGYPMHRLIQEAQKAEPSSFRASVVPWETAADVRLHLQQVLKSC
p-CIP stab down: compounds decreasing mouse p/CIP protein stability | Q05BA5 | F442A p/CIP-EGFP cells, EGFP fluorescence, 16 h | decrease of EGFP signal, % at 10 µM | 0.01% of 290,000 active | AID 1984;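 active = EGFP signal decrease of at least 30% at 10 µM or well 3 SD below plate mean, unless failing retest; inactive = the rest, including hits failing retest or dose response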
UBC9 SUMO inh: SUMOylation inhibition. AID 2006. 0.36% of 290,000 active. inhibition, % at 35 µM. HTRF SUMOylation assay, SAE1/SAE2 + UBC9, in vitro; in the data active = inhibition above about 50%, passing the limit was not always enough
Target sequence (P63279 whole entry, looked up): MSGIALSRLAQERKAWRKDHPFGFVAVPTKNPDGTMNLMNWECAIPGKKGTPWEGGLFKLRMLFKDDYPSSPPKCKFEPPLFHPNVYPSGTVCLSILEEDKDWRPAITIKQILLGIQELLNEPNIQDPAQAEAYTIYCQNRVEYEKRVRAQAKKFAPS
NadD block: NadD (S. aureus) enzyme inhibition; AID 602399; 0.78% of 360,000 active; inhibition, % at 20 µM; purified NadD enzyme, colorimetric absorbance read-out; in the data active = inhibition above about 26%
Numbers without * were called inactive; . = no result shown. Only some compounds are listed: those with a hit (about 1.8% of all), similar ones and a draw of the others.

SMILES	PHOSPHO1 block	p-CIP stab down	UBC9 SUMO inh	NadD block
CSc1ccc(CN(C)C(=O)COc2ccc(C(=O)c3ccccc3)cc2)cc1	46	8	-16	-4
O=C(O)CCSc1nc2ccc(Br)cc2[nH]1	66*	3	-20	-4
CS(=O)(=O)N1CCN(c2ccc(NC(=O)c3cccnc3Cl)cc2)CC1	100*	-8	-3	-6
CCCn1c(SCC(=O)NC(=O)NC(C)(C)C)n[nH]c1=O	16	2	18	-4
N#CC(=Nc1cccc(F)c1)C1=C(O)c2ccccc2C1=O	.	.	.	8
O=C1C(=O)c2ccc(-c3ccccc3)cc2-c2ccccc21	4	55	97*	10
N#Cc1c(N2CCCC2)nc(N)c2c(N)nc(N3CCCC3)cc12	-7	-12	100*	11
CSCC[C@H](NC(=O)Cc1c(C)c2cc3c4c(oc3cc2oc1=O)CCCC4)C(=O)O	9	7	28	6
Cc1ccc(NC(=O)c2nc[nH]c2C(=O)NCCN(CCNC(=O)c2[nH]cnc2C(=O)Nc2ccc(C)cc2)CCNC(=O)c2[nH]cnc2C(=O)Nc2ccc(C)cc2)cc1	.	.	.	38*
Cc1ccc(OCc2nnc(SCCN3CCOCC3)n2C)cc1	74*	4	32	-1
O=C(Nc1nnc(COc2ccc(Cl)cc2)s1)c1cccs1	80*	-4	0	11
Cc1ccc(-n2cccc2C(=S)N=P(N(C)C)(N(C)C)N(C)C)cc1	67*	-13	8	-9
Cc1ccc(N=Nc2ccc(O)c(/C=N\NC(=O)c3ccc(N)cc3)c2)cc1C	17	4	29	48*
CSCCc1nc(SCC(=O)Nc2nnc(C)s2)[nH]c1C	68*	-1	-4	-3
CCc1c(C)[nH]n(-c2ccc(Oc3ccccc3)c(S(=O)(=O)O)c2)c1=O	65*	5	17	16
Cc1ccc2cc(CN(C(=O)c3ccco3)c3ccccc3)c(=O)[nH]c2c1	16	-3	1	-1
O=C1C2C(c3ccccc3)CC=CC2[C@H](c2ccc3ccccc3c2)N1Cc1ccccc1 (some centres undefined)	26	-12	14	21
CCOc1cc(/C=N/Nc2nc(-c3cccc(S(=O)(=O)N4CCCC4)c3)cs2)ccc1O	-16	-16	8	45*
Cc1nc2ccc(-c3nc4cc(N)ccc4o3)cc2[nH]1	-4	-8	53*	9
Cc1cc(-c2ccc([N+](=O)[O-])cc2)nc2ccccc12	53	6	-6	6
O=C(Nc1cccc(Cl)c1)Nc1nnc(-c2ccncc2)s1	-17	-26	56*	24
Clc1ccc(C2=Nn3c(nnc3-c3n[nH]c4c3CCC4)SC2)cc1	73*	0	10	19
CCC1C(C#N)=C(SCC(N)=O)NC2=C1C(=O)CC(C)(C)C2 (centres undefined)	-95	-1	19	1
CCOc1ccc(C2C=C(c3ccccc3)Nc3ncnn32)cc1 (centres undefined)	16	-6	52*	.
O=C(NCc1ccccc1)c1ccc(Cn2cc(C(F)(F)F)ccc2=O)cc1	16	-15	0	1
SMILES	PHOSPHO1 block	p-CIP stab down	UBC9 SUMO inh	NadD block
O=c1c2cc(N3CCOCC3)ccc2[nH]c(=S)n1Cc1ccc(Cl)cc1	82*	-8	5	18
CCc1ccc(NC(=O)Cn2cc([N+](=O)[O-])nc2C)cc1	30	-12	6	-3
C#CCOCCOCCOCCNc1nc(N2CCOCC2)nc(N2CCN(C(=O)CCCCCCCCCCNC(=O)[C@H]([C@@H](C)CC)n3cc(CCCCN=C(N)N)nn3)CC2)n1	.	.	.	11
COc1cc2c(C#N)c(N3CCN(C)CC3)nc(N)c2c(N)n1	12	-2	99*	4
COc1cc(C(O)c2nc(-c3ccncc3)cs2)ccc1F (centres undefined)	.	.	.	-7
CC(=O)NC(c1ccccc1)c1cc(Cl)c2cccnc2c1O (centres undefined)	-39	-6	11	1
O=C(NC1CC1)c1ccc2nc([C@@H]3O[C@H](CO)[C@H](O)[C@H](O)[C@H]3O)[nH]c2c1	.	.	.	-1
CC1(c2ccc3c(c2)OCCCO3)NC(=O)N(CC(=O)Nc2cccc(C#N)c2)C1=O (centres undefined)	.	.	.	2
CN(C)CC(C)(C)CNS(=O)(=O)c1cccc(Cl)c1Cl	75*	-8	-1	13
Nc1nnc(SCC(=O)c2ccccc2)s1	25	-8	12	7
COc1ccc(/C=N\NC(=O)c2cc(O)c(O)c(O)c2)cc1CN1CCN(c2ccc(F)cc2)CC1	1	-8	19	41*
Nc1c(C(=O)O)sc2nc(-c3ccccc3)cc(-c3ccc(Cl)cc3)c12	40	8	18	5
O=C(NCC1CCN(Cc2ccccc2)CC1)[C@H]1O[C@@H](n2ccc(=O)[nH]c2=O)[C@H](O)[C@@H]1O	.	.	.	-5
CCC(c1nnnn1-c1ccc2c(c1)OCCO2)N1CCN(c2ccc(C)cc2)CC1 (centres undefined)	.	.	.	-6
Cc1ccc2cc(COC(=O)c3ccncc3)c(=O)[nH]c2c1	86*	0	22	5
COc1ccc(Br)cc1/C=N/NC(=O)c1ccc(OC)c(OC)c1	28	-2	9	3
Cc1noc(C)c1NC(=O)N(C)C[C@H]1Oc2ccc(NS(=O)(=O)c3cn(C)cn3)cc2C(=O)N([C@H](C)CO)C[C@@H]1C	.	.	.	5
CCN(CC)c1ccc(NC(=O)c2cc(Cl)ccc2OC)cc1	76*	0	-11	-2
COC(=O)c1c(NC(=O)COC(=O)c2ccccc2O)sc2c1CCCCC2	11	-5	3	2
COC(=O)c1sccc1NC(=O)Nc1ccccc1F	63*	0	0	-9
O=c1cc(CSc2nnc(-c3cccs3)n2Cc2ccccc2)nc2sc3ccccc3n12	69*	-28	32	18
O=C1CCCCCCC(=O)[C@H](O)C[C@H](c2ccccc2)O1	.	.	.	-4
O=C(Nc1ccc(Nc2ccccc2)cc1)c1ccccc1F	14	-6	5	-2
O=C(NCc1ccncc1)c1ccc(Cn2cc(C(F)(F)F)ccc2=O)cc1	60*	1	9	-2
Cc1cccc(-n2nc3c(c2NC(=O)c2ccco2)CS(=O)C3)c1C (centres undefined)	38	0	18	-3
SMILES	PHOSPHO1 block	p-CIP stab down	UBC9 SUMO inh	NadD block
O=C1NC(=S)S/C1=C\c1ccc(SCc2ccco2)o1	80*	-6	63*	24
Cc1csc2c(N3CCN(C(=S)Nc4ccc(F)cc4F)CC3)ncnc12	8	-24	23	3
Nc1c(C(=O)Nc2ccccc2)sc2nc3c(c(-c4ccco4)c12)CCCC3	-60	-6	34	16
O=C(NNC(=O)C1CCCN(c2ncccn2)C1)c1ccncc1 (centres undefined)	-21	1	15	3
Nc1ccc(Oc2ccc3c(c2)OCO3)cc1	61*	-7	7	-2
COc1ccc(CNC(=O)C/C(C)=N/NC(=O)C23CC4CC(CC(C4)C2)C3)cc1	39	-8	9	10
Cn1c(COc2ccccc2)nnc1SCC(=O)Nc1ccc2c(c1)OCO2	61*	1	8	3
Cc1cc(C(=O)NNC(=O)CN2C(=O)NC(C)(c3ccccc3)C2=O)c(C)o1 (centres undefined)	.	.	.	-5
Cc1cccnc1Nc1ncnc(N)c1[N+](=O)[O-]	61*	0	1	-3
CN(C)c1cccc2c1c(NC(=O)c1ccc(F)cc1)nn2C	62*	-13	22	2
